ALDH1A1 inh: ALDH1A1 (human) enzyme inhibition | P00352 | Purified ALDH1A1, NADH fluorescence, propionaldehyde substrate | Potency, µM (top dose mostly 75.3 µM), inactives show top-dose activity, negative = inhibition, actives largely listed as inhibitors | 220,000 tested, 7.3% active | AID 1030;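 further: potency means the concentration at half of the fitted maximal effect; plate controls were no enzyme wells and a reference inhibitor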
Target sequence (P00352 whole entry, looked up): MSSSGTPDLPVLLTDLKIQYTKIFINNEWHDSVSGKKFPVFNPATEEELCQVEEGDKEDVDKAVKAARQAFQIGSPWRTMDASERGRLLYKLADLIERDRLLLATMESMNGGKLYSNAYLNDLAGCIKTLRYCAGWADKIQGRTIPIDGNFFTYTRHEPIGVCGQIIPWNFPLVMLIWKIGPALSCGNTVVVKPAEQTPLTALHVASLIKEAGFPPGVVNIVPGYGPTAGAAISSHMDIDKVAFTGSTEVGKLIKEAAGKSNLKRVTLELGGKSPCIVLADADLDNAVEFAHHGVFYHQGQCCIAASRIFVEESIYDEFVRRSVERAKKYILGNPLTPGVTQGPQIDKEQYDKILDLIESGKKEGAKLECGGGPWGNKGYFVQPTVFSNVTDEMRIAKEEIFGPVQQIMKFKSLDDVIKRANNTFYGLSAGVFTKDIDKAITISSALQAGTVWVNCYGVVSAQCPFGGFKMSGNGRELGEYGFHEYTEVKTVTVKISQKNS
IMPase inh: membrane-permeable compound that blocks inositol monophosphatase | P97697 | CHO-M1 cells, IP1 accumulation, HTRF TR-FRET ratio | inhibition (IP1 accumulation), % at 46.1 µM | 120,000 tested, under 10 active | AID 901; active means well fitted curve in the direction sought with a large enough effect in the signal ratio, not every such curve was filed as active; inconclusive means small, poorly fitted or top-dose-only effect, or a change in a side signal; inactive means no such curve, though single readings can be large or run the other way; the % refers to the signal ratio;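 further: cells stimulated with carbachol in lithium chloride buffer; plate controls were DMSO basal wells for no effect and reference inhibitor wells for full effect; higher means more IMPase inhibition seen as more IP1 and lower FRET ratio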
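Cellular IMPase inhibition is scored as a rise in cytosolic IP1, detected by competitive TR-FRET between d2-labelled IP1 and a europium anti-IP1 antibody. M1-expressing CHO cells were stimulated with carbachol for 30 min at 37C, with lithium (50 mM LiCl) present in the buffer.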
HPGD block: HPGD (human) dehydrogenase inhibition | P15428 | purified HPGD, NADH fluorescence kinetic, PGE2 substrate | Potency, µM, inactives show top-dose activity change, negative = inhibition, hits mostly inhibitors | 150,000 tested, 4.3% active; further: potency means the concentration at half of the fitted maximal effect
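20 nM HPGD preincubated 15 min at room temperature with compound in 50 mM Tris-HCl pH 8, 0.01% Tween 20. Started with 1 mM NAD+ and 30 uM prostaglandin E2; NADH fluorescence (360/450 nm) read 5 times over 30-s intervals, last minus first.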
Numbers without * were called inactive; u = inconclusive; x = not tested or not shown; [ ] = remark or other dose. Rows were chosen to be rich in hits. Some 9% of all compounds tested hit in one or more screens of this group. Unless noted, the call rests on the fitted dose curve; in most records, active means well fitted inhibition curve with a large enough effect (not every such curve was filed as active); inconclusive means small, poorly fitted or top-dose-only effect, or another doubt; inactive means no such curve, though single readings can be large or run the other way. Unless noted, on the % scale 0 is the no-effect control and ±100 the full control effect.

SMILES	ALDH1A1 inh	IMPase inh	HPGD block
Cn1c(N)c(-c2nc3cccnc3n2C)sc1=S	-12.2%	x	x
O=C1Nc2ccccc2N(O)N1c1ccc(Cl)cc1	11.4%	x	x
CCOC(=O)c1[nH]c2c(c1-c1ccc(OC)cc1)C(=O)CC(c1ccc(OC)c(OC)c1)C2 (stereo not drawn)	28.2µM*	x	-14.3%
Cc1ccc2[nH]c(=O)c(CN(Cc3cccs3)S(=O)(=O)c3ccc4c(c3)OCCO4)cc2c1	25.1µM*	x	-27.9%
O=C(c1ccc(F)cc1)[C@@H]1[C@@H](C(=O)c2ccccc2)[C@@]2(C(=O)Nc3ccccc32)[C@H]2c3ccccc3C=CN12	20µM*	16.8	-19.0%
O=C(N/N=C/c1cccc([N+](=O)[O-])c1)c1ccccc1-n1cccc1	-9.3%	x	x
O=C(Nc1cccc(-c2ccc3nncn3n2)c1)c1ccco1	-8.7%	x	x
O=[N+]([O-])c1ccc(O)c2cccnc12	-2.5%	x	x
CCN(CC)C(=S)Nc1ccc([N+](=O)[O-])cc1	u	x	-7.5%
Cc1cc(C)c(S(=O)(=O)NC(C)C)c(C)c1-n1cnnn1	2.0%	x	x
CC(C)[C@H](NC(=O)Nc1ccc(Oc2ccccc2)cc1)C(=O)O	-3.4%	5.3	-5.3%
CC(C)/C=N/Nc1nc(-c2ccc(Br)cc2)cs1	-7.1%	x	-13.4%
O=C(O)c1ccc(N=Cc2nc(-c3ccco3)oc2O)cc1	15.5%	x	x
COc1cc(/C=C/C(=O)N2CCCN(C(=O)/C=C/c3cc(OC)c(OC)c(OC)c3)CC2)cc(OC)c1OC	-10.8%	x	x
COc1ccc(P(=O)(COc2ccc([N+](=O)[O-])cc2)c2ccc(OC)cc2)cc1	7.08µM*	x	-5.3%
CC(c1ccccc1)C1C(C#N)=C(N)SC(N)=C1C#N (stereo not drawn)	20µM*	12.2	x
c1ccc(-n2nnnc2SCc2cn3cccnc3n2)cc1	u	2.4	u
CN(C)CCSc1nnc2[nH]c3ccccc3c2n1	-5.3%	x	-15.6%
C=CCOC(=O)C1=C(C)OC(N)=C(C#N)C1c1ccoc1 (stereo not drawn)	-10.0%	3.1	-15.3%
O=c1c(-c2ccccc2)coc2cc(O)cc(O)c12	11.2µM*	x	6.31µM*
O=C(COC(=O)c1cc(-c2cccs2)nc2ccccc12)c1ccc(Br)cc1	x	-1.6	x
COc1ccc(N(C(=O)COc2ccc(Br)cc2)S(=O)(=O)c2ccc(C)cc2)cc1	x	-7.1	x
O=S(=O)(c1ccc(OCC(O)CNC23CC4CC(CC(C4)C2)C3)c(Cl)c1)N1CCOCC1 (stereo not drawn)	0.6%	x	x
Cc1ccc(/C=N\NC(=O)c2cc([N+](=O)[O-])cc([N+](=O)[O-])c2)o1	-4.9%	x	-12.1%
Cc1ccc(Oc2nc3c(C)cccn3c(=O)c2/C=C(\C#N)C(N)=O)cc1	-15.0%	x	x
SMILES	ALDH1A1 inh	IMPase inh	HPGD block
CCS(=O)(=O)N1CCN(c2cc3c(cc2[N+](=O)[O-])n(C)c(=O)n3C)CC1	-7.1%	x	x
COc1ccc(C2NC(=O)NC(C)=C2C(=O)Nc2cc(C)cc(C)c2)c(OC)c1 (stereo not drawn)	x	-4.8	x
COc1ccc(CSCCc2n[nH]c(=S)n2-c2ccccc2)cc1C	0.0%	x	x
Cc1ccc2[nH]c(=O)c(CN(Cc3nnnn3C3CCCC3)C3CCCCC3)cc2c1	25.1µM*	1.5	-9.5%
CC(C)c1cccc(C(C)C)c1NC(=O)c1ccccc1	-0.1%	x	x
COc1ccc(NC(=O)c2sc3nc(C)c(C(=O)Nc4ccc(C)cc4C)c(-c4sccc4C)c3c2N)cc1	x	3.4	x
CNC(=O)/C(C#N)=C/c1c(N2CC(C)OC(C)C2)nc2ccccn2c1=O (stereo not drawn)	-3.5%	x	u
Clc1ccc(-n2cccc2CN2CCc3c([nH]c4ccccc34)C2c2ccccn2)nc1 (stereo not drawn)	14.1µM*	x	x
COc1cc(C2NC(=O)c3ccccc3O2)cc(OC)c1OC (stereo not drawn)	u	3.3	u
NC(=O)Cn1nnc(-c2ccc(CN3CCCCC3)cc2)n1	16.1%	x	x
Cc1ccc(C(=O)CCC2CCCCC2=O)cc1 (stereo not drawn)	-8.8%	2.9	-29.2%
FC(F)(F)c1cccc(NC(=S)NCc2ccccn2)c1	u	x	-5.7%
Cc1nnc(SCc2c(Cl)cccc2[N+](=O)[O-])s1	-2.6%	x	x
O=S(=O)(c1ccccc1)c1nc(-c2ccco2)oc1NCCCN1CCOCC1	8.91µM*	2.9	-23.7%
FC(F)(F)c1cnc(N2CCCN(C(=S)Nc3ccccc3)CC2)c(Cl)c1	1.7%	x	x
Cc1ccc(C2Nc3ccc4ccccc4c3C3=C2C(=O)CC(C)(C)C3)o1 (stereo not drawn)	u	3.1	u
Cc1csc(NC(=O)Cc2ccccc2[N+](=O)[O-])n1	-4.5%	x	-5.3%
COc1ccc(CCNC(=O)[C@@H](NC(=O)c2ccccc2F)C(C)C)cc1OC	8.8%	x	x
COc1ccc2cc(C(=O)NCC(=O)O)sc(=O)c2c1OC	4.9%	4.0	-11.2%
CCC(C)NC(=O)Cn1c(=O)n(Cc2ccc(C(=O)NCc3ccc(C)cc3)cc2)c(=O)c2ccccc21 (stereo not drawn)	x	3.5	x
CN(CCNC(=O)CN1C(=O)CSc2ccc(S(=O)(=O)N3CCCC3)cc21)Cc1ccccc1	-3.6%	x	x
O=C(Cc1ccc(Br)cc1)c1ccc(O)cc1O	2.1%	-3.7	x
COCCn1nnnc1C(c1ccc(OC)cc1OC)N1CCN(c2ccccc2)CC1 (stereo not drawn)	7.94µM*	15.6	-18.3%
O=C(NNC(=S)NCc1ccco1)c1ccc(Cl)s1	-11.7%	-4.3	0.1%
CCCCCCC(=O)N/N=C/Cc1ccccc1	12.6µM*	-2.1	-20.7%
SMILES	ALDH1A1 inh	IMPase inh	HPGD block
Cc1ccccc1NC(=O)Cn1c(O)c(N=NC(=O)c2ccccc2O)c2ccccc21	-3.9%	x	-12.9%
Cn1c(=O)c2c(nc(N3CCCCC3)n2CCNC2=NCCC2)n(C)c1=O	7.0%	1.0[1.84 µM]	2.2%
CCc1cc2c(=O)n(Cc3ccccc3)c(SC3CCOC3=O)nc2s1 (stereo not drawn)	2.82µM*	x	x
Cc1cc(Nc2ccccc2)n(-c2ccc(C(=O)O)cc2)n1	9.5%	x	x
C=CCOc1ccc(Br)cc1/C=N/O	u	3.4	4.47µM*
Cc1ccc(NC(=O)CSCC(=O)N2c3ccccc3CCc3ccccc32)cc1	3.16µM*	-0.6	-11.6%
O=C(COc1ccc(Cl)cc1)N1CCN(c2ccc([N+](=O)[O-])c(N3CCCCC3)c2)CC1	2.51µM*	0.1	-8.9%
Cc1[nH]n(-c2ccccc2)c(=O)c1C=Nc1ccc2[nH]c(=O)[nH]c2c1	12.0%	x	-10.3%
CCC(=O)Oc1oc(-c2ccccc2)nc1C=Nc1ccccc1OC	u	-3.8	u
CCC/C=N/NC(=O)c1[nH]c2c([N+](=O)[O-])cccc2c1C	u	0.7	-6.4%
CCOc1ccccc1C1C(C(N)=O)=C(C)Nc2nc(-c3cccc(C)c3)nn21 (stereo not drawn)	20µM*	6.3	-6.6%
CN(C)c1ccc(C2N3CC4(C)CN2CC(C)(C3)C4O)cc1 (stereo not drawn)	0.891µM*	3.8	-23.9%
CCCCc1cc2c(c(NC(=O)CC)n1)c(=O)oc1ccccc12	u	12.8	-22.7%
CCOc1ccccc1C(=O)N[C@H](C(=O)Nc1cc(S(=O)(=O)N(C)C)ccc1OC)C(C)C	10µM*	x	x
CC1CCCN(C(=O)C(Cc2ccccc2)n2cccc2)C1 (stereo not drawn)	-2.2%	4.8	14.1µM*
Cn1c(SCc2ccccc2[N+](=O)[O-])nnc1-c1cccnc1	-2.7%	x	x
O=C(CCC1CCCC1)Nc1ccccc1-c1ccccc1	20µM*	x	-8.1%
O=C(Cc1ccccc1)Nc1nnc(SCC(=O)NC2CCCC2)s1	9.4%	x	x
CCCCCn1c(=O)c2ccccc2n2c(CCl)nnc12	25.1µM*	x	x

Screening data: PubChem BioAssay, National Center for Advancing Translational Sciences (NCATS)
